Compounds with a hit are over-represented: about 12% of the library has one in this group of screens.
JMJD2A Tudor inh: qHTS Assay for Inhibitors of JMJD2A-Tudor Domain | AlphaScreen JMJD2A-Tudor / H3K4me3 peptide binding | Lysine-specific demethylase 4A (Homo sapiens), O75164 | 390,000 tested, 4.4% active | Potency, µM (top dose mostly 114 µM), for the others: top-dose activity change, negative = inhibition, actives largely listed as inhibitors; also: potency is read from the fitted curve at half-maximal effect; % is scaled to controls: 0 for no effect and ±100 for the full control effect; nearly all actives have a fitted effect of over 50% in size
Target sequence (O75164 whole entry, looked up, the tested form may be a part): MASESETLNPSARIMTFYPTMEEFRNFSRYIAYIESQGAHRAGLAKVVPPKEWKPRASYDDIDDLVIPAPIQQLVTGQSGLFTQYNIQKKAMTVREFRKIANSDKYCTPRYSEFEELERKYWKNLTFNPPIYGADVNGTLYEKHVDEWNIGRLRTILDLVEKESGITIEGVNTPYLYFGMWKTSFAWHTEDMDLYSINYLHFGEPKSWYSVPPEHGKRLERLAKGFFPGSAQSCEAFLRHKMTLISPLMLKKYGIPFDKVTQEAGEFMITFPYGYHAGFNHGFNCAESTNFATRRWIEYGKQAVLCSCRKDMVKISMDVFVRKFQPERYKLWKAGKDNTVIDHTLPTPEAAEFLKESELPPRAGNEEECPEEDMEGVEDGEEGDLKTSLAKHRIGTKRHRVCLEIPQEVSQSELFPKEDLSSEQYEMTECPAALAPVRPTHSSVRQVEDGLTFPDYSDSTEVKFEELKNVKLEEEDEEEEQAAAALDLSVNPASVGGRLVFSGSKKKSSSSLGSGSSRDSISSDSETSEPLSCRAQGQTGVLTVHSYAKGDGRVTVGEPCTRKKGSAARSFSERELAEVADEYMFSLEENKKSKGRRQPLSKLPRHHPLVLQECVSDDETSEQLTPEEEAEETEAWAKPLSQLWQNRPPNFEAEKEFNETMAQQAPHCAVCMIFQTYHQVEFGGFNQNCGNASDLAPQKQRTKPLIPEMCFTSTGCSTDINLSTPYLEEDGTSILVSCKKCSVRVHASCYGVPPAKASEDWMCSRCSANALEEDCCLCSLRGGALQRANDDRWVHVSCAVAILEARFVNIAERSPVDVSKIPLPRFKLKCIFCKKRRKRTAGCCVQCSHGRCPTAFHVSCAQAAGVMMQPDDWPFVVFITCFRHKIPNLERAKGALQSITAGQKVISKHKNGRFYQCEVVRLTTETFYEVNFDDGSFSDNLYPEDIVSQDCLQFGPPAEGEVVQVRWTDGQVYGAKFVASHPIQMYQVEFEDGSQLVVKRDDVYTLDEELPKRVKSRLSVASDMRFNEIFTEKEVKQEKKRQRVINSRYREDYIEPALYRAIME
BAZ2B inh: qHTS Assay for Inhibitors of BAZ2B | Bromodomain adjacent to zinc finger domain protein 2B (Homo sapiens), Q9UIF8 | AlphaScreen BAZ2B-H3K14Ac peptide displacement | Potency, µM (series often up to 114 µM), for the others: at the highest dose activity change, negative = inhibition, most hits filed as inhibitors | 360,000 tested, 4.4% active | AID 504333, 2011; also: potency is read from the fitted curve at half-maximal effect; % is scaled to controls: 0 for no effect and ±100 for the full control effect; nearly all actives have a fitted effect of over 60% in size
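Protein-peptide AlphaScreen: BAZ2B 50 nM, b-H3K14Ac 50 nM, 1x PBS pH 7.4 + 0.01% Tween-20. Preincubation 30 min RT; cpd 30 min RT (top 110 uM); beads 20 min RT, light-protected.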
PI5P4K alpha inh: qHTS for Inhibitors of phosphatidylinositol 5-phosphate 4-kinase (PI5P4K). PI5P4Kalpha enzyme, ADP-Glo luminescence, 60 min; stronger effect = lower value. 330,000 tested, 1.2% active. max response, %; active = max response of -50% or lower; inconclusive = between -30% and -50%; inactive = -30% or higher; also: value at the top dose of about 77 µM; % is scaled to controls: 0 for no effect and ±100 for the full control effect
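Human PI5P4Kalpha with substrate in 0.038 M HEPES pH 7.4, 0.28 mM EGTA, 0.1% CHAPS, 5% DMSO; reaction started with 5 microM ATP (final), 60 min at room temperature. ADP formed read by ADP-Glo luminescence.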
HP1b binding inh: HTS for Inhibitors of HP1-beta Chromodomain Interactions with Methylated Histone Tails; AID 540317, 2011; 390,000 tested, 0.56% active; Chromobox protein homolog 1 (Homo sapiens), P83916; Potency, µM (top dose mostly 114 µM), for the others: at the highest dose activity change, negative = inhibition, most hits filed as inhibitors; AlphaScreen HP1-beta / biotin-H3K9me3 peptide binding; also: potency is read from the fitted curve at half-maximal effect; nearly all actives have a fitted effect of over 70% in size
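AlphaScreen: HP1-beta (50 nM) preformed 30 min with biotin-H3(1-18)K9me3 peptide (50 nM) in PBS pH 7.4, 0.01% Tween-20. Compound added for 30 min at RT, then streptavidin donor/nickel chelate acceptor beads (10 ug/mL) for 30 min.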
PLK1 PBD inh: qHTS for Inhibitors of PLK1-PDB (polo-like kinase 1 - polo-box domain): Primary Screen; Plk1 PBD binding of FITC phosphopeptide, fluorescence polarization; Potency, µM, for the others: max response, negative = inhibition, most hits filed as inhibitors; 360,000 tested, 2.8% active; AID 720504, 2013; also: potency is read from the fitted curve at half-maximal effect; series mostly up to about 57 µM; % is scaled to controls: 0 for no effect and ±100 for the full control effect; nearly all actives have a fitted effect of over 65% in size
G9a inh: qHTS Assay for Inhibitors of Histone Lysine Methyltransferase G9a; 350,000 tested, 8.8% active; Potency, µM (top dose mostly 102 µM), inactives show top-dose activity, negative = inhibition, most hits filed as inhibitors; Histone-lysine N-methyltransferase EHMT2 (Homo sapiens), Q96KQ7; G9a H3K9 monomethylation, AlphaScreen, 2 h; AID 504332, 2011; also: potency is read from the fitted curve at half-maximal effect; % is scaled to controls: 0 for no effect and ±100 for the full control effect; nearly all actives have a fitted effect of over 75% in size
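G9a (20 nM) preincubated 15 min RT with compounds, then 500 nM biotinylated H3K9 peptide and 20 uM SAM added; 2 h RT reaction. Monomethyl-H3K9 product detected by AlphaScreen with anti-H3K9me1 antibody, streptavidin donor and anti-rabbit IgG acceptor beads.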
Numbers without * were called inactive; ? = inconclusive; . = no result given; [ ] = another dose, or the depositor's remark. Unless noted, calls follow the shape of the dose curve; as a rule, active = well fitted curve in the direction sought with a large enough effect; inconclusive = small, poorly fitted or top-dose-only effect, or another doubt; inactive = no such curve, though single readings can be large; an effect the other way counts as inactive or inconclusive.

SMILES | JMJD2A Tudor inh | BAZ2B inh | PI5P4K alpha inh | HP1b binding inh | PLK1 PBD inh | G9a inh
CCOc1ccccc1N(C)C(=O)c1ccc2c(=O)n3c(nc2c1)CCCCC3 | -28% | -6% | -5 | 1% | 24µM* | .
COc1ccc(CN2CCCCCC2)cc1Br | 3.5µM* | ? | 2 | ? | -14% | 32µM*
CC1CCN(CCCCOc2ccccc2Br)CC1 | 16µM* | ? | 3 | -17% | 2% | 10µM*
Cc1ccc(C(=O)C[n+]2ccc3ccccc3c2)cc1 | -5% | -7% | -2 | 26% | 8% | -37%
COc1ccccc1S(=O)(=O)N(C)C[C@@H]1OCc2cnnn2CCCC(=O)N([C@H](C)CO)C[C@@H]1C | . | . | 7 | . | -14% | .
COc1ccccc1N1CCN(S(=O)(=O)c2cn(C)nc2C)CC1 | -12% | -14% | 0 | 30% | 4% | 14%
CCOC(=O)CCCCN(Cc1ccccc1F)S(=O)(=O)c1ccc(F)c(C(=O)Nc2cc(Cl)cc(Cl)c2)c1 | -12% | 11% | . | 30% | . | 33%[59 µM]
NCCCC[C@@H](C(=O)N1CCNCC1)n1cc(CN)nn1 | -8% | -2% | -21 | 32% | -2% | 16%[2.33 µM]
CC1C2CCC(C2)C1OC(=O)c1ccccc1C(=O)O (stereo unspecified) | . | . | 0 | . | -2% | .
CCOC(=O)c1cccc(NC(=O)c2cc3cc4ccc(C)cc4nc3s2)c1 | ? | -12% | . | -13% | . | 13µM*
COCCN1C(=O)C(=O)/C(=C(/O)c2ccc(S(=O)(=O)N3CCCCC3)cc2)C1c1ccc(O)c(OC)c1 (stereo unspecified) | 89µM* | -11%[57.1 µM] | 3 | 48% | -18% | 71µM*
COc1cccc(CN2CCN(c3ncccn3)CC2)c1OC | 28µM* | 50µM* | -3 | ? | 5% | ?
Cc1ccc(OCC(O)C(C)NC(C)C)c2c1CCC2 (stereo unspecified) | . | . | . | . | . | 35%[12.7 µM]
CC(=O)c1sc(NC(=O)c2c(F)cccc2F)nc1C | -18% | ? | -18 | 21% | -10% | -25%[59 µM]
CC(=O)c1ccc(NS(=O)(=O)c2ccc(N/C=C/C(=O)c3ccc(F)cc3)cc2)cc1 | ? | -25% | -2 | 2% | 17µM* | -31%[12.7 µM]
CCc1c(C)sc(NC(=S)N2CCN(C(=O)C3CCCO3)CC2)c1C(=O)OC (stereo unspecified) | ? | ? | -1 | ? | -12% | 50µM*
Cc1nnc2n(c1=O)N=C(c1ccc(Cl)cc1)CS2 | -10% | -5% | -10 | 10% | ? | 71µM*
CCC1(O)C(=O)OCc2c1cc1n(c2=O)Cc2cc3c(N)cccc3nc2-1 (stereo unspecified) | -6% | . | -10 | 30% | 5% | .
O=C1CC(=O)N(C2CCCCC2)C(=O)N1c1ccccc1S(=O)(=O)Oc1ccccc1 | . | . | -64* | . | -14% | .
COc1cc2[nH]c(=S)nc(NCc3ccccn3)c2cc1OC | -23% | 6% | -4 | 21% | -18% | 50µM*
Fc1ccc(CN2CCSCC2)cc1F | 4µM* | ? | -6 | ? | -3% | 32µM*
CC1CC(C)CN(CCCOc2ccccc2[N+](=O)[O-])C1 (stereo unspecified) | 32µM* | -30% | -7 | ? | -11% | 14µM*
Fc1ccc([C@@H]2CCNC[C@H]2COc2ccc3c(c2)OCO3)cc1 | ? | ? | 26 | ? | -4% | 24µM*
O=[N+]([O-])c1cc(Br)c(OCc2nnc(-c3ccccc3)o2)c(Br)c1 | -55% | ? | 6 | -3% | -6% | 28µM*
CC(C)(C)OC(=O)CNC(=O)c1nc[nH]c1C(=O)N1CCN(C(=O)OC(C)(C)C)CC1 | -3% | -7% | -7 | 24% | -2% | 79µM*
SMILES | JMJD2A Tudor inh | BAZ2B inh | PI5P4K alpha inh | HP1b binding inh | PLK1 PBD inh | G9a inh
CCN(CC(=O)Nc1ccc(NC(C)=O)cc1)C(=O)COc1ccccc1-c1ccccc1 | -14% | -5% | 0 | 34% | 2% | 5%[2.33 µM]
CCNC(=S)N(CCc1c(C)[nH]c2ccc(F)cc12)Cc1cccnc1 | ? | -25% | -3 | ? | 19µM* | ?
O=C(Nc1ccc(Br)cc1)c1cc(Br)c(Br)s1 | . | . | . | . | . | -51%[12.7 µM]
CC(C)CNc1nc(C#N)nc(Nc2ccccc2)n1 | -12% | . | . | . | . | .
O=C(O)CCN1C(=O)/C(=C/c2cn(-c3ccccc3)nc2-c2cccs2)SC1=S | 22µM* | -12% | -3 | ? | 30µM* | -10%
CN(CC(=O)Nc1cccc(F)c1)CC(=O)N(C)CC(=O)Nc1ccccc1Br | -8% | 5% | -4 | 44% | -3% | 9%[2.33 µM]
CC(C)CN(C(=O)CCc1ccccc1)c1c(N)n(CC(C)C)c(=O)[nH]c1=O | -18% | -4% | 0 | 6% | -8% | 25%[59 µM]
CCOC(=O)c1sc(N)c(C(=O)OC)c1C | -1% | -27% | 0 | 24% | -7% | 5%
COc1ccccc1-n1cnc2cc(NCc3ccccc3O)ccc21 | -21%[11.4 µM] | 35µM* | -20 | ? | 19µM* | ?
COc1ccccc1NC(=O)COC(=O)CCc1ccc(S(=O)(=O)N2CCOCC2)cc1 | -9% | 8% | 1 | 23% | -11% | 21%[2.33 µM]
CC(C)(C)c1ccc(C(=O)NCCNC(=O)c2ccco2)cc1 | 5% | 2% | 7 | 15% | -1% | 23%
COc1ccc(C(CCN2CCCC(C)C2)c2c(OC)cc(OC)c3c(C)cc(=O)oc23)cc1 (stereo unspecified) | -28% | -2% | 0 | 10% | -6% | 8%[59 µM]
COc1ccc(CNC(=O)CCNS(=O)(=O)c2ccc(Br)s2)cc1 | 79µM* | 8% | -5 | -2% | 30µM* | -13%
CCOc1ccccc1NC(c1nnc(-c2ccccc2)o1)c1ccc(F)cc1Cl (stereo unspecified) | -13% | -14% | . | 29% | . | -4%[59 µM]
COc1ccccc1CNc1ccnc(-c2cccnc2)n1 | . | . | . | . | . | -43%[0.501 µM]
CCN(CCCCOC(=O)c1ccc(OC)c(OC)c1)[C@@H](C)Cc1ccc(OC)cc1 | . | . | . | . | . | 13%[21.5 µM]
COc1ccccc1C1C(C(=O)c2cc3ccccc3o2)=C(O)C(=O)N1CCN1CCOCC1 (stereo unspecified) | 89µM* | ? | 5 | 27% | ? | 8.9µM*
Cc1ccc(NC(=O)CSc2nnc(COc3ccc(Cl)cc3)o2)cc1 | -14% | -8% | . | 17% | . | 2%[59 µM]

Screening results deposited in PubChem by National Center for Advancing Translational Sciences (NCATS).
